{"source": "PubChem BioAssay", "note": "Values without a mark were called inactive. The rule behind the calls is not given here."}
{"molecular_target": "Pantothenate synthetase (Mycobacterium tuberculosis (strain ATCC 25618 / H37Rv)) (UniProt P9WIL5)", "sequence (P9WIL5 whole entry, looked up)": "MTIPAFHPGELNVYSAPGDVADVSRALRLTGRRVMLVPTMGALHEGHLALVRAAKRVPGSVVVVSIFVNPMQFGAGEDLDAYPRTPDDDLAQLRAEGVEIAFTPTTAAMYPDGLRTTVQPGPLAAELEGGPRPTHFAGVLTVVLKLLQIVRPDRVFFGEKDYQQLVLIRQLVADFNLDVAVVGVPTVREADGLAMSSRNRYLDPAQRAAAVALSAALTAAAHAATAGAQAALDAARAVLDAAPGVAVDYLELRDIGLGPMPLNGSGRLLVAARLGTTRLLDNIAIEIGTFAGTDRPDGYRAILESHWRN", "test": "Recombinant Mtb pantothenate synthetase (PanC) inhibitors, coupled enzyme, confirmatory (AID 375);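 note: 0% = full reaction with vehicle and 100% = no enzyme background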", "settings": "coupled enzyme assay; at 10 µM, stronger effect = higher value", "units": {"inhibition": "%"}}
{"smiles": "CCN1C(=O)C(C(=O)Nc2ccc(OC)cc2)C2CC1(C)Oc1ccccc12", "note": "(stereo not given)", "inhibition": 0}
{"smiles": "COC(=O)Cc1csc(N)n1", "inhibition": 0}
{"smiles": "O=C1NC(Nc2ccccn2)(C(F)(F)F)C(=O)N1c1ccc(F)cc1", "note": "(stereo not given)", "inhibition": 0}
{"smiles": "CN(C)CCC=C1c2ccccc2CCc2ccccc21", "inhibition": 0}
{"smiles": "Cc1cccc(C)c1NC(=O)C1CCCCN1C", "note": "(stereo not given)", "inhibition": 0}
{"smiles": "COc1ccccc1N1CCN(C/C(O)=C(\\C#N)c2nc(-c3ccccc3)cs2)CC1", "inhibition": 2}
{"smiles": "Cc1cccc(-c2cc3nc(C)cc(NCCCN(C)C)n3n2)c1", "inhibition": 0}
{"smiles": "COC(=O)N1CC(c2ccccc2)CC1=O", "note": "(stereo not given)", "inhibition": 4}
{"smiles": "c1ccc2c(c1)ccc1nnc(-c3ccc4c(c3)OCO4)n12", "inhibition": 2}
{"smiles": "Cc1cc(C)nc(SCC(=O)Nc2ncc3c(n2)CCCC3=O)n1", "inhibition": 0}
{"smiles": "O=C(Cn1ncc2c(=O)oc3ccccc3c21)Nc1nc2ccccc2s1", "inhibition": 0}
{"smiles": "CCOC(=O)N1CCN(C(=O)C2c3cc(OC)c(OC)cc3C(=O)N3CCc4ccccc4C23)CC1", "note": "(stereo not given)", "inhibition": 4}
{"smiles": "CCOc1ccc(CCNC(=O)CCc2nc(-c3ccc(OC)cc3)no2)cc1OCC", "inhibition": 0}
{"smiles": "CCOC(=O)C1CCN(C(=O)CN(c2ccc(Cl)c(C(F)(F)F)c2)S(C)(=O)=O)CC1", "inhibition": 4}
{"smiles": "Cc1nc2ccccn2c1C(=O)NCCCN1CCOCC1", "inhibition": 10}
{"smiles": "CCCOc1ccccc1C1CC(=O)Nc2cc3c(cc21)OCCO3", "note": "(stereo not given)", "inhibition": 2}
{"smiles": "O=C(NCC(=O)N(c1cccnc1)C(C(=O)NC1CCCCC1)c1cccnc1)c1ccco1", "note": "(stereo not given)", "inhibition": 0}
{"smiles": "COc1cc2cc(C(c3nnnn3C3CCCC3)N(C)C3CCCCC3)c(=O)[nH]c2cc1OC", "note": "(stereo not given)", "inhibition": 9}
{"smiles": "Cn1c(=O)c2c(nc(CN3CCCCC3)n2CCc2ccccc2)n(C)c1=O", "inhibition": 1}
{"smiles": "COC(=O)c1cc2oc(C)cc2n1CC(=O)Nc1ccc(C)c(C)c1", "inhibition": 0}
{"smiles": "COCCNC(=O)C(c1ccncc1)N(C(=O)Cn1nnc2ccccc21)c1ccc(OC)cc1", "note": "(stereo not given)", "inhibition": 0}
{"smiles": "O=C(NCc1cccnc1)/C(=N\\O)c1ccccc1", "inhibition": 0}
{"smiles": "NC(=O)c1cccc2c1C(=O)N(C1CCCCC1)C2", "inhibition": 0}
{"smiles": "CC(=O)[C@@]1(O)CC[C@H]2[C@@H]3C[C@H](C)C4=CC(=O)C=C[C@]4(C)[C@@]3(F)[C@@H](O)C[C@@]21C", "inhibition": 6}
{"smiles": "CCOc1ccc(C(=O)Nc2ccc(N3CCN(C)CC3)cc2)cc1Br", "inhibition": 0}
{"smiles": "CC(C)NC(=O)Nc1cccs1", "inhibition": 9}
{"smiles": "CN1CCN(CCCNC(=O)Cn2ncc3c4ccccc4n(C)c3c2=O)CC1", "inhibition": 0}
{"smiles": "CCc1ccc(NC(=O)CSc2nnc(Cc3cccn3C)n2-c2ccc(OC)cc2)cc1", "inhibition": 0}
{"smiles": "COc1ccc(-n2c(Cc3cccn3C)nnc2SCC(=O)Nc2cccc(Cl)c2)cc1", "inhibition": 2}
{"smiles": "COc1ccc(-c2nnc(SCc3nnc(-c4ccc(Cl)cc4)o3)n2-c2ccccc2)cc1", "inhibition": 0}
{"smiles": "Cn1cnnc1SCC(=O)Nc1ccccc1Sc1ccccc1", "inhibition": 7}
{"smiles": "COc1ccc(NC(=O)CCc2ccccc2)cc1NC(=O)c1ccco1", "inhibition": 9}
{"smiles": "O=C(c1ccc2ccccc2n1)N1CCN(c2ccccc2)CC1", "inhibition": 0}
{"smiles": "COc1ccccc1-c1cc2nc(C)c(CCC(=O)NCc3ccco3)c(C)n2n1", "inhibition": 0}
{"smiles": "C[N+](C)(C)CCOP(=O)([O-])OC[C@H](O)CO", "inhibition": 1}
{"smiles": "CC(=O)Nc1nc(=S)ss1", "inhibition": 6}
{"smiles": "O=S(=O)(CCOc1ccccc1)c1nc2ccccc2[nH]1", "inhibition": 0}
{"smiles": "Cc1cc(=O)oc2cc(OCC#N)ccc12", "inhibition": 0}
{"smiles": "COc1cc(NC(=O)c2cc(CC(C)C)on2)c(OC)cc1Cl", "inhibition": 5}
{"smiles": "Cc1cc(C(=O)COC(=O)CCc2nc3ccccc3s2)c(C)n1C", "inhibition": 0}
